tim23-1 inh – inhibits growth of tim23-1 mutant yeast; S. cerevisiae tim23-1 growth, BacTiter-Glo luminescence, 24 h; AID 463212; inhibition, % at 20 µM; 330,000 compounds, 1.3% hits;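 active = growth inhibition of the mutant yeast at or above 50%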;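 also: temperature-sensitive mutant grown at 25 °C; plate controls were DMSO-treated mutant yeast for no effect and medium wells lacking yeast for full effect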
tim10-1 inh – tim10-1 yeast growth inhibition; S. cerevisiae tim10-1 ts strain growth, BacTiter-Glo, 24 h; inhibition, % at 20 µM; 330,000 compounds, 2.2% hits; AID 463190;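 active = inhibition of at least 40%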;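 also: mutant grown at 25 °C; 0% = DMSO wells with yeast and 100% = wells holding no yeast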
PfHsp90 set2 – reduces growth (ATP signal) of yeast expressing P. falciparum Hsp90 | S. cerevisiae expressing PfHsp90, BacTiter-Glo ATP, 48 h; yeast lacking PDR1 and PDR3 efflux regulators | 310,000 compounds, 0.32% hits | inhibition, % at 9.4 µM;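 active = every replicate shows inhibition above about 80%, whatever the replicate mean, limit read from the data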;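 also: 0% = DMSO neutral controls and 100% = 20 µM radicicol positive controls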
SKKanGAS inh – blocks kanamycin growth of S. pyogenes SKKanGAS strain; BacTiter-Glo, 6 h; 300,000 compounds, 1.3% hits; inhibition, % at 7.5 µM; AID 1662;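 active = mean replicate score, as percent of positive control median, at least 50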;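 also: strain carries kanamycin resistance gene driven by streptokinase promoter and grows in 40 µg/ml kanamycin; loss of luminescence reflects streptokinase promoter inhibition or plain growth inhibition; 0% = median of DMSO wells and 100% = positive control at its reference dose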
TIM10 inh – TIM10 yeast growth inhibition. AID 463195. 330,000 compounds, 1.4% hits. S. cerevisiae TIM10 strain growth, BacTiter-Glo luminescence, 24 h. inhibition, % at 10 µM;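 active = inhibition of 40% or more at the single tested concentration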;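 also: wild-type TIM10 isogenic control strain grown at permissive 25 °C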
tim10-1 confirm – tim10-1 yeast growth inhibition, confirmed | shares compounds with tim10-1 inh | 7,400 compounds, 56% hits | S. cerevisiae tim10-1 ts strain growth, BacTiter-Glo, 24 h | AID 463213 | inhibition, % at 20 µM;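 active = inhibition of yeast growth at or above a set limit in either of two repeat tests at 20 µM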;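 also: tim10-1 mutant grown at permissive 25 °C to find synthetic lethal compounds; 0% = DMSO yeast wells and 100% = medium wells without yeast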
Active calls of the source: *; x = no result shown. Most compounds without a hit are left out; they make up all but 4.4% or so of the library.

SMILES | tim23-1 inh | tim10-1 inh | PfHsp90 set2 | SKKanGAS inh | TIM10 inh | tim10-1 confirm
CCCCc1ccc(S(=O)(=O)N2CCN(C(=O)c3ccco3)CC2)cc1 | 34 | 52* | 5 | 0 | 23 | 32*
COc1ccccc1NC1CCCCC1NS(=O)(=O)c1ccccc1 (centres undefined) | 31 | 43* | -22 | 2 | 15 | 6
COCc1n[nH]c(=S)n1-c1ccccc1 | 1 | 18 | -6 | 19 | -1 | x
CC1CCN(S(=O)(=O)c2ccc(C(=O)Nc3nnc(C4CC4)o3)cc2)CC1 | 38 | 41* | x | 17 | 20 | 10
O=C(CCN1C(=O)/C(=C/c2ccccc2Cl)SC1=S)NNC(=O)c1ccccc1O | -5 | 3 | -24 | 60* | 5 | x
Cc1c(Cl)cccc1NC(=O)c1nc(C)n(-c2cc(OC(C)C)c(Cl)cc2Cl)n1 | 26 | 43* | 2 | 23 | 30 | 26
CCCCOc1ccc(S(=O)(=O)NNC(=O)C2Cc3c(ccc4ccccc34)O2)cc1 (centres undefined) | 35 | 45* | x | 19 | 19 | 25
CC(=O)Nc1ccc(S(=O)(=O)N(C)CC(=O)N2CCN(C(=O)c3ccco3)CC2)cc1 | -5 | -6 | 4 | x | -12 | x
O=C(NCCO)C(=O)Nc1cc2c3c(c1)CCC(=O)N3CCC2 | 8 | 18 | -13 | -2 | 10 | x
O=C(Nc1ccc(C(=O)NCCCN2CCN(c3ccccc3)CC2)cc1)C1=CSCCO1 | 5 | 4 | 9 | -1 | 10 | x
CCOC(=O)C1=CN(CC)S(=O)(=O)NC1c1ccc2ccccc2c1 (centres undefined) | 42 | 21 | -5 | x | 1 | x
CCC(=O)Oc1c(S(=O)(=O)c2ccc(C)cc2)c(C)nn1C(C)(C)C | 43 | 44* | -17 | -2 | 13 | 23
N#Cc1nc(-c2ccc(OCc3ccccc3)cc2)oc1NCCCn1ccnc1 | 16 | 15 | -10 | 44 | 16 | x
CCOC(=O)c1c(NC(=O)CSc2nnc(CNc3ccc(OC)cc3)n2C)sc(C)c1C | 33 | 41* | x | 13 | 5 | 13
Cc1ccc2nc(NC(=O)C3CCCN(S(=O)(=O)c4cccc5nsnc45)C3)sc2c1 (centres undefined) | 26 | 41* | -12 | 27 | 32 | 20
COC(=O)CS(=O)(=O)c1nnc([C@H](Cc2ccccc2)NC(=O)OC(C)(C)C)o1 | 23 | 44* | -33 | -2 | 18 | 38*
Cc1nc2c(c(=O)n1CCC1=CCCCC1)c1nc3ccccc3nc1n2/N=C/c1ccco1 | 4 | -6 | -4 | 39 | 10 | x
O=C1c2cccc3cccc(c23)C(=O)N1CCN1CCN(CC(O)COc2ccc3ccccc3c2)CC1 (centres undefined) | 45 | 71* | 19 | 29 | 15 | 62*
COC(=O)C(C)Oc1ccc(-c2nccc(-c3ccc(F)cc3)n2)cc1 (centres undefined) | 19 | 19 | -24 | -3 | 21 | x
CC[C@]1(C(=O)OC)[C@H]2C(=O)N(C)C(=O)[C@H]2[C@H]2CN=C(SCc3ccc(C#N)cc3)N21 | 23 | 10 | -3 | x | -4 | x
Cc1cccc(N2CCN(C(=O)C3CCN(c4ncnc5c4nc4n5CCCCC4)CC3)CC2)c1C | 39 | 56* | -77 | -8 | 29 | 22
Oc1cccc(/C=N/n2c(C3CCCCC3)n[nH]c2=S)c1 | 26 | 32 | 27 | -2 | 9 | x
CC(=O)c1ccc(NC(=O)C2CCN(S(=O)(=O)c3cccc4cccnc34)CC2)cc1 | 37 | 41* | 7 | 0 | 18 | 29
CCc1ccc(OCC(=O)Nc2ccc(S(=O)(=O)N3CCOCC3)cc2)cc1 | 31 | 40 | x | 22 | 16 | 33*
CC1=NN(c2ccc(C)cc2)C(=O)/C1=C/c1ccc(-c2cc([N+](=O)[O-])ccc2O)o1 | 37 | 33 | 3 | 34 | 15 | x
SMILES | tim23-1 inh | tim10-1 inh | PfHsp90 set2 | SKKanGAS inh | TIM10 inh | tim10-1 confirm
O=C1NCCOC(=O)[C@@H](Cc2ccc(F)cc2)C/C=C\C[C@@H]1CC(=O)N(CCO)Cc1ccccc1 | 13 | 9 | -2 | x | -2 | x
COc1cc(C(=O)Nc2ccc(S(=O)(=O)N3CCCCC3C)cc2)cc(OC)c1OC (centres undefined) | 26 | 46* | 2 | 2 | 36 | 38*
Nc1c(C(=O)OCC2CCCO2)c2nc3ccccc3nc2n1C1CCCC1 (centres undefined) | 42 | 28 | 1 | 6 | 20 | x
O=C(/C=C/c1ccccc1F)c1cccc([N+](=O)[O-])c1 | 39 | 51* | -20 | 9 | 27 | 48*
Clc1cccc(N2CCN(CCCN3CCN(c4ccccc4)CC3)CC2)c1 | x | x | -16 | x | x | x
CCOc1ccc(C(=O)CN2CCN(S(=O)(=O)c3ccc(OC)cc3)CC2)cc1 | 48 | 42* | 17 | 2 | 23 | 42*
COc1ccccc1-n1cc(-c2ccccc2)c2c(=S)nc[nH]c21 | 41 | 48* | -38 | 5 | 31 | 14
CNC(=S)NNC(=O)c1cc(-c2cccnc2)nc2ccccc12 | 49 | 49* | 55 | 21 | 34 | 40*
Cc1ccc(SCCNC(=S)Nc2cc(C)ccc2C)cc1 | 14 | 43* | 5 | 29 | 32 | 12
Cc1ccc(N2C(=O)CC(Sc3cccs3)C2=O)cc1 (centres undefined) | 29 | 45* | 9 | 4 | 18 | 49*
COCCCNC1=C(Cl)C(=O)c2ccccc2C1=O | 41 | 30 | -1 | 0 | 27 | x
COc1ccc(C(=O)NCC(=O)OCC(=O)NCc2ccc3c(c2)OCO3)cc1 | 3 | -10 | 3 | x | -4 | x
COc1cccc(C(=O)OCC(=O)NCC2CCCO2)c1 (centres undefined) | 3 | -10 | -6 | x | -5 | x
CCCn1nnc(NC(=O)c2cccc(OCc3ccccc3)c2)n1 | 32 | 44* | -18 | -7 | 29 | 36*
OC1CCN(c2cc(-c3ccccc3)nc3cc(-c4ccc(F)cc4)nn23)CC1 | 16 | 31 | 13 | 35 | 32 | x
CC(C)(CO)NS(=O)(=O)c1ccc2c(c1)Cc1cc(S(=O)(=O)NC(C)(C)CO)ccc1-2 | -6 | -8 | -12 | 3 | 5 | x
COc1ccc(NC(=S)Nc2ccc3nccnc3c2)cc1 | x | x | 2 | -2 | x | x
Cc1ccc(-c2cc(C(=O)Nc3ccc(S(=O)(=O)Nc4nc(C)cc(C)n4)cc3)c3ccccc3n2)cc1 | 4 | 13 | 7 | 44 | 17 | x
COc1ccccc1OC(C)C(=O)N(Cc1ccco1)C1CCS(=O)(=O)C1 (centres undefined) | 6 | -2 | -5 | 1 | -4 | x
Cn1c(N)c(C(=O)COC(=O)C2CCC(C(C)(C)C)CC2)c(=O)n(C)c1=O (centres undefined) | 19 | 42* | x | 4 | 10 | 26
C/C(=N\NC(=O)c1ccccc1Cl)c1ccccn1 | -9 | -10 | 0 | 41 | -1 | x
COc1ccc(NC(=O)C(=O)N/N=C/c2cccnc2)c(OC)c1 | 9 | 5 | 14 | -8 | 6 | x
CCOC(=O)Cc1cc(-c2ccc(O)cc2)nc2ccc3ccccc3c12 | 22 | 42* | -20 | 14 | 19 | 24
